# Source: PubChem BioAssay (Tox21)
# Records with an inconclusive call do not appear. Where a call stands in place of a potency, no number is given. Calls of active or inactive are those of the source. The call rests on the fitted dose curve.
# Assay: qHTS assay to identify small molecule agonists of H2AX - cell viability counter screen (AID 1224847); further: nearly all actives have a fitted effect of over 30% in size
# Conditions: CHO-K1 viability, CellTiter-Glo luminescence, 3 h; series mostly up to 154 µM
# Text: National Center for Advancing Translational Sciences [NCATS]
# NIH Chemical Genomics Center [NCGC]
# U.S. Environmental Protection Agency [EPA]
# National Institutes of Environmental Health Sciences [NIEHS]
# National Toxicology Program [NTP]
# U.S. Food and Drug Administration [FDA]
# HTRF phospho-H2AX (Ser139) assay (Cisbio Bioassays, US) enables the quantitative detection of the histone variant H2AX when phosphorylated on serine 139. When double-stranded DNA breaks, either by ionizing radiation or endogenous physiological processes, H2AX becomes phosphorylated at Ser139. This phospho-Ser139 serves as a sensitive biomarker for the detection of such breaks, localizing the site of DNA repair. So, HTRF phospho-H2AX Ser139 is a pertinent assay to study genome stability, the cell cycle, DNA repair, and it serves as a biomarker for cancer, and to understand aging. Wild type CHO-K1 cells were used to identify the inducers of Phospho-H2AX Ser 139 from the Tox21 compound collections. Also cytotoxicity of the Tox21 10K compound library against the CHO-K1 cell line was tested by measuring the cell viability using CellTiter-Glo assay (Promega, Madison, WI).
# Tox21 Assay Protocol Summary:
# The CHO-K1 cells suspended in culture medium containing 10% FBS were dispensed at 1000 cells/ 3 ul/well in 1536-well white wall/solid bottom plates (Greiner Bio-One North America, NC) using a Multidrop Combi (Thermo Fisher Scientific Inc., Waltham, MA). After the assay plates were incubated at 37C overnight, 23 nl of compounds at 15 concentrations (from 5-48 columns) or positive control (from 1 to 4 columns) were transferred to the assay plates using a Pintool station (Wako, San Diego, CA) into each well resulting in a final DMSO concentration of 0.76%. After 3hr incubation at 37C, 3 uL/well CellTiter-Glo luminescent cell viability reagent (Promega Corporation, Madison, WI) was added using a Flying Reagent Dispenser (FRD) (Aurora Discovery, CA). After incubation at room temperature for 30 min, the luminescence intensity was read using a ViewLux plate reader (PerkinElmer, Waltham, MA).
# Potency means the concentration at half of the fitted maximal effect.
row,Compound,Potency
1,CC(O)CN1CCN(CC(=O)[O-])CCN(CC(=O)[O-])CCN(CC(=O)[O-])CC1.[Gd+3] (stereo not given),inactive
2,O=[N+]([O-])c1cc(Cl)c(Cl)cc1Cl,inactive
3,COC1=CC(=O)O[C@@H](/C=C/c2ccc3c(c2)OCO3)C1,inactive
4,N#CC(C#N)=C(C#N)C#N,inactive
5,CCCC[N+]1(C)[C@@H]2CC(OC(=O)[C@H](CO)c3ccccc3)C[C@H]1[C@@H]1O[C@@H]12 (stereo not given in full),inactive
6,Cc1ncc(C[n+]2csc(CCO)c2C)c(N)n1,inactive
7,O=C(N/N=C/c1ccc([N+](=O)[O-])o1)c1cc([N+](=O)[O-])cc([N+](=O)[O-])c1O,inactive
8,O=S(=O)(Cl)Cl,inactive
9,CN[C@@H](C)[C@H](O)c1ccccc1,inactive
10,COc1ccccc1N1CCNCC1,inactive
11,CCNC(=O)NC(=O)/C(C#N)=N/OC,inactive
12,Clc1ccc(Cl)c(Cl)c1,inactive
13,Cc1ccc2c(C)cccc2c1,inactive
14,COC1CC(=C(c2cccs2)c2cccs2)C[N+](C)(C)C1 (stereo not given),inactive
15,CN(C)N,inactive
16,O=C(Cc1ccccc1)OCCc1ccccc1,inactive
17,O=C1c2ccccc2C(=O)N1SC(Cl)(Cl)Cl,12.5 µM (active)
18,CCC1(CC)C(=O)NC(=O)NC1=O,inactive
19,O=CC=O,inactive
20,C[N+](C)(C)CCOC(=O)C(O)(c1ccccc1)c1ccccc1,inactive

row,Compound,Potency
1,ClCc1ccccc1Cl,inactive
2,Cc1cnc(C2=NC(C)(C(C)C)C(=O)N2)c(C(=O)O)c1 (stereo not given),inactive
3,CC(C)CCCCCCCOC(=O)c1ccccc1C(=O)OCCCCCCCC(C)C,inactive
4,CCCC(C)(COC(N)=O)COC(=O)NC(C)C (stereo not given),inactive
5,CCCCCCCCCCCCN(C)C,inactive
6,Cc1cccc(C)c1NC1=NCCCS1,inactive
7,CC[N+]1(C)CCCC(OC(=O)C(O)(c2ccccc2)c2ccccc2)C1 (stereo not given),inactive
8,CCC1(C2=NCCN2)Cc2ccccc2O1 (stereo not given),inactive
9,COc1cc(CC#N)cc(OC)c1OC,inactive
10,CC1(C)[C@H](C(=O)O[C@H](C#N)c2cccc(Oc3ccccc3)c2)[C@@H]1C=C(Br)Br,inactive
11,O=C([O-])c1ccccn1.O=C([O-])c1ccccn1.O=C([O-])c1ccccn1.[Cr+3],inactive
12,COP(=O)(OC)OC(Br)C(Cl)(Cl)Br (stereo not given),inactive
13,CCCCC(CC)COC(=O)c1c(Br)c(Br)c(Br)c(Br)c1C(=O)OCC(CC)CCCC (stereo not given),inactive
14,CCC1(CCC(C)C)C(=O)NC(=O)NC1=O,inactive
15,CC(C)(C)NCC(O)c1ccccc1Cl (stereo not given),inactive
16,O=C(O)c1ccc(=O)[nH]c1,inactive
17,C=CC(=O)NC(C)(C)CC(C)=O,inactive
18,C=C(C)C(=O)OCCCCOC(=O)C(=C)C,inactive
19,CCc1ccccc1N,inactive
20,O=C(Cl)OCCOCCOC(=O)Cl,inactive
